Test results taken from ChEMBL document CHEMBL3433997, “St. Jude Leishmania screening dataset” (2016).

target: Glucose transporter (Leishmania mexicana) (UniProt O61059); assay: ST_JUDE_LEISH: Cytotoxicity at 2uM final concentration against transgenic Leishmania Mexicana promastigotes LmGT2 that are glucose transport deficient and complemented with the L. Mexicana glucose transporter 2. Activity is measured by DNA content using SYBR green in vitro; type: functional

| Structure (SMILES) | inhibition |
| --- | --- |
| c1ccc(COc2ccc(C3CCCCC3)cc2)nc1 | 2.1% |
| Oc1ccc(CCNc2nc(NCc3ccccc3-c3ccccc3)nc(N3CCCNCC3)n2)cc1 | 0.48% |
| O=C(Nc1ccc(Cl)cc1)Nc1cccc(-c2cccc(-c3nc4ccccc4[nH]3)c2)c1 | -0.65% |
| CCN1C(=O)C(CC(=O)Nc2cccc(Cl)c2)N(Cc2ccc(OC)c(OC)c2)C1=S (centres undefined) | 0.57% |
| O=C(C=Cc1ccc(-c2ccccc2)cc1)N1CCC(CCN2CCC(c3c[nH]c4ccccc34)CC2)CC1 | -1.2% |
| CCCCCCn1c(Sc2ccc(C#N)c([N+](=O)[O-])c2)nnc1-c1cc(OC)cc(OC)c1 | 4.53% |
| Cc1ccccc1C1CCN(C2CCC(NC(=O)c3ccc4c(c3)-c3nocc3C(C)O4)CC2)CC1 (centres undefined) | 5.18% |
| CN(Cc1ccncc1)C(Cc1ccccc1)C1CCN(Cc2ccc(O)c(Cl)c2)CC1 (centres undefined) | -0.31% |
| CN(CCON1C(=N)N=C(N)NC1(C)C)c1ccccc1 | 0.35% |
| CC(C)(C)Cn1cc(-c2ccc(C(=O)NCCc3ccc(S(C)(=O)=O)cc3)cc2)c(N)n1.CC(C)(C)Cn1ncc(-c2ccc(C(=O)NCCc3ccc(S(C)(=O)=O)cc3)cc2)c1N | 2.93% |
| CN(CCCNC(=S)NC12CC3CC(CC(C3)C1)C2)CCCNc1ccnc2cc(Cl)ccc12 | 1.25% |
| Cc1c(Cl)cccc1S(=O)(=O)Nc1ccc(CCN2CCC(N)CC2)cc1 | -2.13% |
| O=C(Nc1ccc2c(c1)OCO2)c1cc(-c2cccnc2)nc2ccc(Cl)cc12 | -0.92% |
| Nc1c(-c2ccc(C(=O)NCCNCc3ccccc3)cc2)cnn1-c1ccc(C(F)(F)F)cc1 | -0.31% |
